# From PubChem
# Rows were chosen to be rich in hits. Some 19% of all compounds tested hit in one or more screens of this group.
# DT40 TDP1 no CPT: qHTS for Inhibitors of human tyrosyl-DNA phosphodiesterase 1 (TDP1): qHTS in cells in absence of CPT; DT40 Tdp1-/- hTDP1 cells, no CPT, ATP luminescence, 48 h; Potency, µM (series often up to 46.2 µM), for the others: at the highest dose activity change, negative = growth inhibition, usual class: inhibitors; 15% of 420,000 active; AID 686978, 2013; note: potency is the fitted concentration of half-maximal effect; nearly all actives have a fitted effect of over 55% in size
#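 Growth of hTDP1-complemented DT40 Tdp1-knockout cells is measured by ATP luminescence after at least 48 hr compound exposure at 37 °C, with DMSO substituting for the 20 nM CPT used in the parallel screen.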
# uPA surface inh: cell surface uPA generation inhibition | cell surface uPA generation assay, qHTS | Potency, µM (highest dose often 38.3 µM), for the others: top-dose activity change, negative = inhibition, hits mostly inhibitors | 0.31% of 330,000 active | AID 540303; active = well fitted inhibition curve with a large enough effect; inconclusive = small, poorly fitted or top-dose-only effect; inactive = no such curve, though single readings can be large or run the other way; tested in mouse RAW 264.7 cells; note: potency is the fitted concentration of half-maximal effect; nearly all actives have a fitted effect of over 55% in size
# HT1080-NT tox: kills 2HG-producing HT-1080-NT fibrosarcoma cells | 1.6% of 360,000 active | AID 686970 | HT-1080-NT fibrosarcoma viability, CellTiter-Glo ATP luminescence, 48 h | Potency, µM (titrated, usually from 46.1 µM), without a hit: at the top dose activity, negative = less viability, hits mostly cytotoxic;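 note: NT is the 2HG producing partner of a matched IDH1 knockdown line; potency is the fitted concentration of half-maximal effect; 0% = DMSO-treated cells and -100% = media-only wells without cells; nearly all actives have a fitted effect of over 55% in size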
#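 750 cells/well, RPMI + 5% FBS; 2 h settle, compound pin-transfer, 48 h at 37 degrees C. CellTiter-Glo 10 min RT, luminescence. Normalized to DMSO and media-only wells.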
# IL-1B inflam inh: blocks inflammasome-driven IL-1 beta release. 4.7% of 360,000 active. THP-1 LPS/ATP IL-1B secretion, AlphaLISA, 16 h; active compounds read low. activity change, % at 57.5 µM; in the data active = activity change below about -50%; inconclusive = mostly about -30% to -49%
#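 Secreted IL-1B measured by AlphaLISA bead assay after 16 h compound exposure of THP-1 cells; compounds (final up to 57.5 uM) added 1 h before LPS (250 ng/mL) and ATP (1.25 mM) stimulation; lower signal means less secretion.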
# DT40 TDP1 CPT: growth inhibition of DT40 Tdp1-/-;hTDP1 cells with camptothecin (screen for TDP1 inhibitors) | 12% of 420,000 active | Potency, µM (doses to about 46.2 µM), for the others: at the highest dose activity change, negative = growth inhibition, actives largely listed as inhibitors | chicken DT40 Tdp1-/-;hTDP1 cells + 20 nM CPT, ATP luminescence, 48 h; note: potency is the fitted concentration of half-maximal effect; nearly all actives have a fitted effect of over 55% in size
#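 Cell growth measured by CellTiter-Glo luminescence after a minimum 48 h, 37 C compound exposure with 20 nM CPT in Tdp1-knockout DT40 cells stably expressing hTDP1, seeded 400/well; qHTS titration format.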
# HT1080 IDH1KD tx: HT-1080 IDH1 knockdown cell toxicity (counter line) | HT-1080 IDH1 knockdown viability, ATP luminescence, 48 h | Potency, µM (series often up to 46.1 µM), inactives show at the highest dose activity, negative = toxicity, usual class: cytotoxic | 2% of 360,000 active | AID 686971;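 note: potency is the fitted concentration of half-maximal effect; 0% = DMSO wells and -100% = cell-free medium wells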
#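 In this qHTS, HT-1080 cells depleted of IDH1 are exposed for 48 h at 37 °C to compound titrations. Toxicity is scored from CellTiter-Glo luminescence, with DMSO as full viability and medium alone as none.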
# An asterisk follows results filed as active; u = inconclusive; x = not tested or not shown. Unless noted, calls come from the whole dose curve; as a rule, active = well fitted curve in the direction sought with a large enough effect; inconclusive = small, poorly fitted or top-dose-only effect, or another doubt; inactive = no such curve, though single readings can be large; an effect the other way counts as inactive or inconclusive. Unless noted, % is set by controls: 0 for no effect and ±100 for the full control effect.
SMILES,DT40 TDP1 no CPT,uPA surface inh,HT1080-NT tox,IL-1B inflam inh,DT40 TDP1 CPT,HT1080 IDH1KD tx
CCCCn1c(Oc2cccc(C(=O)OC)c2)nc2c1c(=O)n(C)c(=O)n2C,3%,x,x,x,-15%,x
O=C(NC12CC3CC(CC(C3)C1)C2)c1cc2nc(-c3ccco3)cc(C(F)(F)F)n2n1,26µM*,18%,-17%,-15,21µM*,-11%
Cc1ccc(N2NC3(CCN(C(N)=O)CC3)NC2=O)cc1,-10%,1%,5.8µM*,9,-2%,6.5µM*
O=C(c1cccc(C(=O)N2CCN(c3ccccc3)CC2)c1)N1CCN(c2ccccc2)CC1,15µM*,x,2%,0,u,-26%
COc1ccc(C(=O)Nc2ccccc2Cc2ccccc2)c(OC)c1,u,-3%,-15%,0,18µM*,-15%
COC(=O)Nc1ccc(S(=O)(=O)N2CCCCC2C(=O)O)cc1 (configuration not stated),11%,-1%,17%,14,0%,28%
C/C(=N\NC(=O)c1cccnc1)c1cc2ccccc2o1,-27%,-5%,-1%,-11,6%,0%
CC(=O)c1c(C)[nH]c(C(=O)CN(C)CC(=O)Nc2ccccc2Cl)c1C,21µM*,-7%,-14%,-9,u,-15%
Cc1ccc2ccccc2c1C(O)c1ncc(-c2ccccc2Cl)[nH]1 (configuration not stated),u,x,u,-13,26µM*,u
CC(=O)n1cc([C@@H]2C=C(C(=O)N3CCN(Cc4ccccc4)CC3)O[C@H](OCc3ccc(CO)cc3)C2)c2ccccc21,8.2µM*,u,-1%,u,8.2µM*,-28%
CC1(C)Cc2c(c(N3CCOCC3)nc3sc4c(NCCN)ncnc4c23)CO1,u,9%,u,0,u,u
CC(C)CCNC(=O)C1CC(c2ccccc2C(F)(F)F)=NO1 (configuration not stated),-25%,5%,8%,11,-2%,5%
O=C1C(Cc2ccccc2)Nc2ncnc(N3CCOCC3)c2N1Cc1ccc(Br)cc1 (configuration not stated),u,-2%,2%,-9,u,2%
COc1ccccc1/C=N/NC(=O)CC(=O)NCCc1ccccc1,-11%,9%,15%,x,4%,23%
CCCC(=O)N1CCC1(C)C(=O)Nc1ccc2c(c1)CCN2C(C)=O (configuration not stated),3%,x,21%,2,-10%,18%
COc1cccc(NC(=S)N(CCCN2CCCC2)Cc2cccn2Cc2ccc(Cl)cc2)c1,18µM*,2%,21µM*,u,u,18µM*
CCCCNC(=O)C1(C)CCCCN1C(=O)c1cc2ccccc2s1 (configuration not stated),15µM*,x,15%,8,8.2µM*,9%
COc1ccc(CCC(=O)NNC(=O)c2ccc(OC)cc2)cc1,-7%,5%,8%,18,-24%,-11%
COc1ccccc1/C=C/C(=O)OCC(=O)NCCC1=CCCCC1,-9%,2%,7%,8,-5%,13%
COc1cccc(CN(C(=O)c2oc3cc(C)ccc3c2C)C2CCS(=O)(=O)C2)c1 (configuration not stated),18µM*,x,x,x,u,x
Cc1cc(C)c(NC(=O)c2oc3c(c2C)-c2[nH]ncc2CC3)c(C)c1,21µM*,x,x,x,16µM*,x
CC(=O)Nc1ccc(NC(=O)CCS(=O)(=O)c2ccc3c(c2)CC(=O)N3C)cc1,-9%,x,x,x,-2%,x
CCn1c(=O)c2cc(C(=O)NC3CCC(C)CC3)sc2c2ccccc21 (configuration not stated),-85%,x,x,x,16µM*,x
